8 molecules from paper PMC5540273 (PLoS ONE, 2017) can be followed below.

Several values for one entry are separate records, joined by “and”; a condition that tells them apart may be missing. Equal values may be shown once. Read-outs that look alike come from different tables or passages of the source.

In assay [1] the test system is HPK1. Conditions: concentration: 1 μM, replicates: in singlicate; n = 1.
Assay [2] concerns HUNK. The settings on record: concentration: 1 μM, replicates: in singlicate, n = 1.
Assay [3] has as its system ICK. Conditions: concentration: 1 μM, replicates: in singlicate, n = 1.
Assay [4] concerns IGF1R. Conditions: concentration: 1 μM, replicates: in singlicate, n = 1.
In assay [5] the test system is T1, IKK-alpha.
T1 construct: gene CHUK
The settings on record: concentration: 1 μM, replicates: in singlicate, n = 1.

Assay [6] has as its system T2, IKK-beta.
T2 construct: gene IKBKB
The settings on record: concentration: 1 μM, replicates: in singlicate, n = 1.

The test system of assay [7] is T3, IKK-epsilon.
T3 construct: gene IKBKE
Conditions: concentration: 1 μM, replicates: in singlicate, n = 1.

For assay [8], the system named is INSRR. The settings on record: concentration: 1 μM, replicates: in singlicate; n = 1.
Assay [9] has as its system INSR. Conditions: concentration: 1 μM, replicates: in singlicate, n = 1.
In assay [10] the test system is IRAK1. Conditions: concentration: 1 μM, replicates: in singlicate, n = 1.
In assay [11] the test system is IRAK3. The settings on record: concentration: 1 μM, replicates: in singlicate; n = 1.
In assay [12] the test system is IRAK4. The settings on record: concentration: 1 μM, replicates: in singlicate, n = 1.
For assay [13], the system named is ITK. Conditions: concentration: 1 μM, replicates: in singlicate, n = 1.
Assay [14] has as its system JAK1(JH1domain-catalytic). Conditions: concentration: 1 μM, replicates: in singlicate, n = 1.
Assay [15] deals with JAK1(JH2domain-pseudokinase). The settings on record: concentration: 1 μM, replicates: in singlicate, n = 1.
Assay [16] deals with JAK2(JH1domain-catalytic). The settings on record: concentration: 1 μM, replicates: in singlicate, n = 1.
In assay [17] the test system is JAK3(JH1domain-catalytic). Conditions: concentration: 1 μM, replicates: in singlicate, n = 1.
For assay [18], the system named is T4, JNK1.
T4 construct: gene MAPK8
Conditions: concentration: 1 μM, replicates: in singlicate, n = 1.

The subject of assay [19] is T5, JNK2.
T5 construct: gene MAPK9
The settings on record: concentration: 1 μM, replicates: in singlicate, n = 1.

Assay [20] concerns T6, JNK3.
T6 construct: gene MAPK10
Conditions: concentration: 1 μM, replicates: in singlicate, n = 1.
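Also: KINOMEscan kinase panel screen.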

Consider `CC(C)(CN)c1nc(-c2ccc(Cl)c(O)c2)c(-c2ccncc2)[nH]1.O=C(O)C(F)(F)F` [SB-477794], for which the “%Inh” value is 46% in [1]; 0% and 16% in assay [2] (1 µM); 23% and 0% in assay [3] (1 µM); 0% and 9% in assay [4] (1 µM); 64% and 34% in assay [5] (1 µM); 33% and 0% in [6] (1 µM). In addition, the “%Inh” value is 10% and 6% in assay [7] (1 µM); 0% in assay [8]; 23% and 0% in [9] (1 µM); 62% and 44% in assay [10] (1 µM); 0% in [11]; 43% and 0% in [12] (1 µM). Besides, the “%Inh” value in assay [13] (1 µM) is 9% and 0%; in [14] (1 µM) it was 28% and 15%; in [15] (1 µM), 0% and 2%; in assay [16] (1 µM), 18% and 8%; in assay [17] (1 µM) it was 0% and 28%; in assay [18] (1 µM), 41% and 32%. Further, the “%Inh” value was 85% and 80% in [19] (1 µM); 93.6% and 92.8% in [20] (1 µM).

With `Cc1cccc(-c2nc(-c3ccc(S(C)(=O)=O)cc3)sc2-c2ccncc2)c1`, the “%Inh” value stood at 0% in [1]; 0% in assay [2]; 0% in assay [3]; 7% in [4]; 0% in [5]; 1% in [6]. For the same molecule, the “%Inh” value in assay [7] is 0%; in assay [8], 7%; in assay [9], 8%; in [10], 18%; in assay [11], 33%; in assay [12] it was 15%. Moreover, the “%Inh” value in assay [13] is 19%; in assay [14] it was 15%; in [15], 17%; in assay [16] it was 0%; in assay [17], 6%; in assay [18], 26%. The “%Inh” value in assay [19] is on record as 28%; in [20], 33%.

Turning to `CC(=O)Nc1ccc(COc2ccc(Nc3ccnc4cc(-c5ccccn5)ccc34)cc2)cc1.Cl` [GW440148], the “%Inh” value is given as 10% in assay [1]; 22% in assay [2]; 0% in [3]; 0% in assay [4]; 0% in assay [5]; 4% in assay [6]. Besides, the “%Inh” value in assay [7] is recorded as 21%; in assay [8] it was 0%; in assay [9], 12%; in assay [10] it was 0%; in assay [11] it was 6%; in assay [12], 0%. Besides, the “%Inh” value in assay [13] is given as 0%; in assay [14] it was 22%; in [15] it was 0%; in assay [16], 18%; in assay [17] it was 0%; in [18], 0%. Also, the results for the “%Inh” value in assay [19] and in assay [20] were 17% and 9%, respectively.

With `CN1c2ccc(NCc3ccc(F)cc3)cc2-c2c(cnn2C)S1(=O)=O`, the “%Inh” value was 26% in [1]; 52% in [2]; 0% in assay [3]; 0% in assay [4]; 0% in [5]; 0% in assay [6]. Moreover, the “%Inh” value in [7] was 0%; in assay [8] it was 16%; in [9] it was 0%; in [10] it was 0%; in assay [11], 0%; in assay [12], 0%. The “%Inh” value in [13] came out at 0%; in assay [14], 0%; in [15] it was 11%; in assay [16], 1%; in assay [17], 0%; in assay [18], 0%. The “%Inh” value in assay [19] and in [20] was 0% throughout.

On to `O=C1NC(=O)C(N2CCc3ccccc32)=C1c1cccc(Cl)c1` [SB-408010], for which the “%Inh” value in assay [1] came to 19%; in assay [2] it was 20%; in assay [3] it was 40%; in [4] it was 0%; in assay [5], 0%; in assay [6], 10%. Further, the “%Inh” value in assay [7], in [8], in [9], in assay [10], in [11] and in [12] was 0% each time. Further, the “%Inh” value in [13] amounted to 15%; in assay [14] it was 14%; in [15], 0%; in assay [16], 0%; in assay [17] it was 0%; in [18] it was 41%. For the same molecule, the “%Inh” value in assay [19] is on record as 34%; in assay [20], 29%.

For `NCC(NC(=O)c1cc(-c2cn[nH]c2)c(-c2ccnc3[nH]ccc23)s1)c1ccccc1.O=C(O)C(F)(F)F.O=C(O)C(F)(F)F` (stereo not shown) [GSK1325775], the “%Inh” value in assay [1] worked out at 63%; in [2] it was 0%; in assay [3] it was 3%; in assay [4] it was 0%; in assay [5], 54%; in assay [6] it was 79%. The “%Inh” value in [7] is given as 24%; in [8] it was 0%; in assay [9], 3%; in assay [10], 93.6%; in assay [11], 0%; in [12], 21%. For the same molecule, the “%Inh” value in [13] was found to be 7%; in assay [14], 45%; in assay [15], 11%; in assay [16] it was 95.7%; in assay [17], 100%; in assay [18], 40%. Further, the “%Inh” value in assay [19] is reported as 7%; in assay [20], 12%.

For `O=c1cc(N2CCOCC2)nc2n(Cc3cccc4ccccc34)ccn12` [GSK2333389], the “%Inh” value was 5% in assay [1]; 0% in [2]; 0% in assay [3]; 4% in assay [4]; 29% in assay [5]; 17% in assay [6]. The “%Inh” value in assay [7] was determined as 0%; in [8], 0%; in assay [9], 0%; in assay [10], 13%; in assay [11], 0%; in assay [12], 20%. For the same molecule, the “%Inh” value stood at 21% in [13]; 7% in assay [14]; 0% in [15]; 17% in assay [16]; 0% in assay [17]; 21% in [18]. Moreover, the “%Inh” value in [19] and in assay [20] was 0% each time.

Regarding `Cc1ccc(NC(=O)c2ccnc(N3CCN(C)CC3)c2)cc1-c1ccc(C(=O)NCC2CC2)cc1` [GW775604], the “%Inh” value in assay [1] is 0%; in assay [2], 34%; in assay [3] it was 0%; in assay [4], 0%; in assay [5], 0%; in [6], 0%. Moreover, the “%Inh” value in [7], in [8], in assay [9], in assay [10], in assay [11] and in assay [12] was 0% each time. For the same molecule, the “%Inh” value is 0% in assay [13]; 0% in assay [14]; 27% in [15]; 2% in assay [16]; 0% in assay [17]; 0% in assay [18]. The “%Inh” value in [19] and in assay [20] was 0% throughout.
